Each target was assayed with C#CCNC(=O)CCSSCCC(=O)NCCc1ccc(C=O)c(C=O)c1 (assay: lysine labeling ratio R10:1 (500 µM / 50 µM probe), SILAC-ABPP in living cells; higher = lower intrinsic lysine reactivity toward the probe, active = 2 or less). Settings: HeLa; probe concentrations 500 vs 50 µM.
In short: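 Living SILAC light and heavy HeLa cells in PBS at room temperature were treated with an alkyne-tagged, disulfide-linked lysine probe at 50 µM or 500 µM, with forward and reverse label swaps. The mixed lysates were clicked to biotin-azide, digested with trypsin, captured on neutravidin, released with DTT, alkylated and run by LC-MS/MS on a TIMS-TOF Pro. R for each lysine is the filtered median high-probe/low-probe MS1 peptide ratio, taken again as the median over forward and reverse replicates. Any value above 20 is set to 20.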

Sequence of UniProt Q15149 (Q15149 whole entry): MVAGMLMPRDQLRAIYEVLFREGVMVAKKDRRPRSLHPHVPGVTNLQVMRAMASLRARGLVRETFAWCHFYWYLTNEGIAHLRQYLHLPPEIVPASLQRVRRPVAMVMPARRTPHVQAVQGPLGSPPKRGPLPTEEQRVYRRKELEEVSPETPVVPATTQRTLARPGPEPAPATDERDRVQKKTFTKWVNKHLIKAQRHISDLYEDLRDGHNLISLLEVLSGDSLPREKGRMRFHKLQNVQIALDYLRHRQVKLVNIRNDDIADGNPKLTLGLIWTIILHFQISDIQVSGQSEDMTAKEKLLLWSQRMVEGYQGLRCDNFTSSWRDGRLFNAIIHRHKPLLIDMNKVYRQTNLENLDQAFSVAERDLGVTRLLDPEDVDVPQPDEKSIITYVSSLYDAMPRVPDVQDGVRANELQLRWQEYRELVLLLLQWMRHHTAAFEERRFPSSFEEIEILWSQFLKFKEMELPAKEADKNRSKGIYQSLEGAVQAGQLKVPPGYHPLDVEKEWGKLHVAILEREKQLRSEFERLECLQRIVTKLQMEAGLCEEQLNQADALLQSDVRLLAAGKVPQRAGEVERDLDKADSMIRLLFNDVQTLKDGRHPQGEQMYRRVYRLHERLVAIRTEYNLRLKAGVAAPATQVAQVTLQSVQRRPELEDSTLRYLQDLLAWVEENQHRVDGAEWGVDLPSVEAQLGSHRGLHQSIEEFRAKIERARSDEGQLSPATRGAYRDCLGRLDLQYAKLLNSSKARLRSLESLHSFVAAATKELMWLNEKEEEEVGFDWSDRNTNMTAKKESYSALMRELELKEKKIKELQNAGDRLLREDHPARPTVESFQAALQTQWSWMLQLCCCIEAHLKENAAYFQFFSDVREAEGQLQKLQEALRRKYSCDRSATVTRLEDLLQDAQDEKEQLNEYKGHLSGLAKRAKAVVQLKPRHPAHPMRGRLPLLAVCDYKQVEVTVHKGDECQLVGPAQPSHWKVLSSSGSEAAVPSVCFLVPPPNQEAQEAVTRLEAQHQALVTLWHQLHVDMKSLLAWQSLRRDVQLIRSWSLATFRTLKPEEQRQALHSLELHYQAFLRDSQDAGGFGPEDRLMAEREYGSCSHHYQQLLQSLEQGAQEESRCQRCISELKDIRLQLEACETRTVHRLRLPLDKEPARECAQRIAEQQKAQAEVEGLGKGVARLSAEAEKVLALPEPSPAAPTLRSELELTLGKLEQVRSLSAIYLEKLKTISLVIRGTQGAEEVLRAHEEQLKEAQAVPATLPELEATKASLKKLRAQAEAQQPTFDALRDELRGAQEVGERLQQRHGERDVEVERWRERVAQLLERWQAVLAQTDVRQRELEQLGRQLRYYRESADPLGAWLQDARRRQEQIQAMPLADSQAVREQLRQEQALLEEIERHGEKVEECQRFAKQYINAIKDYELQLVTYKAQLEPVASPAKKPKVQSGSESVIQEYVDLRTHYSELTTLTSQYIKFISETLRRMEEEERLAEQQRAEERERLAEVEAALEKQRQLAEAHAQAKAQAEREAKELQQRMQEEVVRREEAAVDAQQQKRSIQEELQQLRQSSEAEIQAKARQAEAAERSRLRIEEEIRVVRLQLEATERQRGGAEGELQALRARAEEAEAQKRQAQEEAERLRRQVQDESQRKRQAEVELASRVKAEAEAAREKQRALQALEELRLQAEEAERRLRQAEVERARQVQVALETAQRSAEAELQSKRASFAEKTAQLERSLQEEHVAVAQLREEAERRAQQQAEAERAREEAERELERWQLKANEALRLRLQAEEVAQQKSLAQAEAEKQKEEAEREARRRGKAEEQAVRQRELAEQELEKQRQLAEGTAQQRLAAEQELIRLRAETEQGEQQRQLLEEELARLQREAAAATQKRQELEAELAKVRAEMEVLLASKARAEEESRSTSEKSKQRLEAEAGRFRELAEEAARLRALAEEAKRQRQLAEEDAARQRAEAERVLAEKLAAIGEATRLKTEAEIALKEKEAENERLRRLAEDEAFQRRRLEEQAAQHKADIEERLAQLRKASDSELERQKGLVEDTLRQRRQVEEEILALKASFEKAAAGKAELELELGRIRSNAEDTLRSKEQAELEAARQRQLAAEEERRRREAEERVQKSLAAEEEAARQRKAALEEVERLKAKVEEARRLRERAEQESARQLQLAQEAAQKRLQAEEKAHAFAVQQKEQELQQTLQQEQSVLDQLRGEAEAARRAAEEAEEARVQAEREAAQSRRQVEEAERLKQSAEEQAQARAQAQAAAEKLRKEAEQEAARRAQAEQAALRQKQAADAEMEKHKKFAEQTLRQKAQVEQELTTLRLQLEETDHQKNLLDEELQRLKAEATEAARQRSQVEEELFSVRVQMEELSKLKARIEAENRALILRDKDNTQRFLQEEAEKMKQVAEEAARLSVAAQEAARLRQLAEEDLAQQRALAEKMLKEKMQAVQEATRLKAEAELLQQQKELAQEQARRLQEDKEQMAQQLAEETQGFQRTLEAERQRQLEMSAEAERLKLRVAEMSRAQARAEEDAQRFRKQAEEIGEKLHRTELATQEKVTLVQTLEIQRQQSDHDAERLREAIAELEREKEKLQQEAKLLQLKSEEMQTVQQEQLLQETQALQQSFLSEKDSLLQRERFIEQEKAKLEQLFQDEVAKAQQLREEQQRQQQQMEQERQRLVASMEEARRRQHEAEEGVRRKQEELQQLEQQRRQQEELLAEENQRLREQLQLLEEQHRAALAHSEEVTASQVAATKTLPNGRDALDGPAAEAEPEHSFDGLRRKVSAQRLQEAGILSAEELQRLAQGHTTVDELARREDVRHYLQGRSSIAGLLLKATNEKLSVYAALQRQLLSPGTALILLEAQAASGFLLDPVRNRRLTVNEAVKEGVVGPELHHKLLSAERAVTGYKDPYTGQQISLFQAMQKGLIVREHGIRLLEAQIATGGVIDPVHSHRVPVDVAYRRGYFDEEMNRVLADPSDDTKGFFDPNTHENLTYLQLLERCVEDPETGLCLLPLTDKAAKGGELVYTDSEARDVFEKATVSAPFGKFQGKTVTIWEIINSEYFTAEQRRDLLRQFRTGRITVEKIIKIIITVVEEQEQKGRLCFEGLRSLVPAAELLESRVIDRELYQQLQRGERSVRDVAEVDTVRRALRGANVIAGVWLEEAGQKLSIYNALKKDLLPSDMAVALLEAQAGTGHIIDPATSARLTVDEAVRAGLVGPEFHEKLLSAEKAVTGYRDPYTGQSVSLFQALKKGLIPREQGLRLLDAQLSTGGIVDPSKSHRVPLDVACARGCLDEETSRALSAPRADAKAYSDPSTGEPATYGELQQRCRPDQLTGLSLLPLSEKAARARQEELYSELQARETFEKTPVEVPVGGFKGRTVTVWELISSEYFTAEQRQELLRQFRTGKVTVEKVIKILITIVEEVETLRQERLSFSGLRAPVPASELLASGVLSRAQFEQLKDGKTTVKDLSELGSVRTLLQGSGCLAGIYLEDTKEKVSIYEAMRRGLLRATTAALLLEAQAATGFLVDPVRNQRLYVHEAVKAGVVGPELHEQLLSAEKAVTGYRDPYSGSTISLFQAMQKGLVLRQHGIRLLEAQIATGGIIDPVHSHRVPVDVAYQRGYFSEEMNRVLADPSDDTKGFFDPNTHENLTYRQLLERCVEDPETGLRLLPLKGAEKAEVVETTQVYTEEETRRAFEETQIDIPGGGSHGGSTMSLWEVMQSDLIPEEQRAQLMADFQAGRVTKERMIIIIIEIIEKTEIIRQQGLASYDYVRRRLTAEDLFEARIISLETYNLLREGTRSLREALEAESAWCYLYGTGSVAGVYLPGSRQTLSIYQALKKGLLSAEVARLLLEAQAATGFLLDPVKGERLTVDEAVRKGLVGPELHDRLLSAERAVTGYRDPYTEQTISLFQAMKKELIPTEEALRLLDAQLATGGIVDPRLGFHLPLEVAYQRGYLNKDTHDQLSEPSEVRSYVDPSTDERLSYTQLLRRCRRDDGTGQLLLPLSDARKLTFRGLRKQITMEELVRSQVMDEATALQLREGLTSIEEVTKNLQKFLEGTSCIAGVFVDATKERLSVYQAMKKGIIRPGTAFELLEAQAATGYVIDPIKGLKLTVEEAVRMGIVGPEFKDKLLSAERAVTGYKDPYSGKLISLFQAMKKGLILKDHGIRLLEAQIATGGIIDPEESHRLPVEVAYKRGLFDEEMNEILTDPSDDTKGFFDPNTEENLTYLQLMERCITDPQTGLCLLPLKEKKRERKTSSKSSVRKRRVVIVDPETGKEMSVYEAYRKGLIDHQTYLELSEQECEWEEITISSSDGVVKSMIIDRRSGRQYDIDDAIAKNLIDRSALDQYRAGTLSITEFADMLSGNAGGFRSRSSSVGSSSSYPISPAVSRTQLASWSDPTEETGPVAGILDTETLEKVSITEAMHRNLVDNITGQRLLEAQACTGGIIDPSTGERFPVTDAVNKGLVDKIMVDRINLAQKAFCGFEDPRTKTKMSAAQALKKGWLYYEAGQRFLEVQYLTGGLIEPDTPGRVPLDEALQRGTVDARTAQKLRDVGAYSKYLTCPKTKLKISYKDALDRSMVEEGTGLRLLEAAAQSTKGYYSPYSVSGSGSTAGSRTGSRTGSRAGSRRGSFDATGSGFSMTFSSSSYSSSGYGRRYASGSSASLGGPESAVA
Sequence of UniProt P15509 (P15509 whole entry): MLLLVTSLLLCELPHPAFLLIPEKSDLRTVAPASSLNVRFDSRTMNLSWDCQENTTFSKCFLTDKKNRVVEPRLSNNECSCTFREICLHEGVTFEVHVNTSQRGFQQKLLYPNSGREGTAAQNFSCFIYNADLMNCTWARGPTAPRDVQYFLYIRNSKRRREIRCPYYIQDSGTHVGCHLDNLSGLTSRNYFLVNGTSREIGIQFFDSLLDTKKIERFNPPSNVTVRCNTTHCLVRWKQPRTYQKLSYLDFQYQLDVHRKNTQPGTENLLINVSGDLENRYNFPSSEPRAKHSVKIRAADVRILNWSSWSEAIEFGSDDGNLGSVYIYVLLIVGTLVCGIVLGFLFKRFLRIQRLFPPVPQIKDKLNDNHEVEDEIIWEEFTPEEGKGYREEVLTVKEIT

Lysine labeling ratio R10:1, active:
MYH9 (lysine site: K1338) (UniProt P35579) 1.98
CLSTN1 (lysine site: K322) (UniProt O94985) 0.805
PPIC (lysine site: K49) (UniProt P45877) 1.58
FAS (lysine site: K100) (UniProt P25445) 1.44
UniProt Q4KMG0 (lysine site: K149) 1.47
ILF3 (lysine site: K535) (UniProt Q12906) 0.982
TLN1 (lysine site: K1221) (UniProt Q9Y490) 1.89
CSF2RA (lysine site: K108) (UniProt P15509) 0.663
DYNC1H1 (lysine site: K3480) (UniProt Q14204) 1.73
UniProt Q15149 (lysine site: K4348) 1.12
SUB1 (lysine site: K39) (UniProt P53999) 1.42
PDIA6 (lysine site: K245) (UniProt Q15084) 1.95
CORO1C (lysine site: K329) (UniProt Q9ULV4) 1.19

Lysine labeling ratio R10:1, inactive:
SH3BP4 (lysine site: K679) (UniProt Q9P0V3) 3.02
UniProt Q9H336 (lysine site: K304) 2.33
ITGA1 (lysine site: K711) (UniProt P56199) 3.16
UniProt P62249 (lysine site: K60) 4.81
SLC25A5 (lysine site: K147) (UniProt P05141) 4.57
DSG2 (lysine site: K67) (UniProt Q14126) 3.97
ITGA1 (lysine site: K81) (UniProt P56199) 2.7
RAB13 (lysine site: K172) (UniProt P51153) 4.07
P30462 (lysine site: K267) (UniProt P01889) 2.91
RARS (lysine site: K471) (UniProt P54136) 2.85
VIM (lysine site: K313) (UniProt P08670) 10.6
COL5A1 (lysine site: K905) (UniProt P20908) 3.42
PTPRS (lysine site: K1001) (UniProt Q13332) 4.13
PTPRF (lysine site: K994) (UniProt P10586) 4.54
TXLNA (lysine site: K256) (UniProt P40222) 3.67
UniProt Q15149 (lysine site: K1573) 2.01
IDE (lysine site: K364) (UniProt P14735) 2.3
HSPD1 (lysine site: K133) (UniProt P10809) 3.96
UniProt P62277 (lysine site: K70) 6.69
DCTN2 (lysine site: K175) (UniProt Q13561) 2.59
NOTCH1 (lysine site: K1607) (UniProt P46531) 6.4
HNRNPM (lysine site: K69) (UniProt P52272) 3.38
ROR2 (lysine site: K285) (UniProt Q01974) 3.36
FGB (lysine site: K426) (UniProt P02675) 2.95
DDX5 (lysine site: K490) (UniProt P17844) 5.18
HSPA9 (lysine site: K300) (UniProt P38646) 2.25
FLNA (lysine site: K1372) (UniProt P21333) 2.93
